# NALP1 inh – NALP1 inflammasome inhibitors in reconstituted yeast, colorimetric, S. cerevisiae, triplicate retest. S. cerevisiae NALP1/ASC/caspase-1 growth, X-gal OD620, 72 h. inhibition, % at 10 µM. 280,000 tested, 0.61% active. AID 2071, 2009; in the data active means inhibition mostly above about 24%, no sharp cut-off; inactive means mostly below about 32%
# V-ATPase pH – regulators of yeast V-ATPase proton pumping, primary screen, pHLuorin cytosolic pH fluorescence | S. cerevisiae | response, % at 10 µM | 350,000 tested, 0.37% active; in the data active means response mostly above about 7.3%, no sharp cut-off; inactive means mostly below about 5.4%; further: actives read high
# NLRP3 yeast inh – NALP3 inflammasome inhibitors in reconstituted yeast, primary screen, luminescence, uHTS | Yeast reconstituted NLRP3/ASC/caspase-1, beta-gal luminescence, 24 h | inhibition, % at 10 µM | 330,000 tested, 0.39% active;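 active means inhibition of 50% or more; inactive means inhibition below 50%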;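 further: plate controls were induced DMSO wells for no effect and uninduced yeast grown without galactose for full effect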
# TIM10 inh – growth inhibitors of isogenic TIM10 control yeast, primary screen, counter-screen for tim10-1 yeast inhibitor project, luminescence, uHTS; S. cerevisiae TIM10 strain growth, BacTiter-Glo luminescence, 24 h; inhibition, % at 10 µM; 330,000 tested, 1.4% active; AID 463195, 2010;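 active means inhibition of 40% or more at the single tested concentration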;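 further: wild-type TIM10 isogenic control strain grown at permissive 25 °C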
# tim23-1 inh – growth inhibitors of tim23-1 mutant yeast, primary screen, luminescence, uHTS. inhibition, % at 20 µM. 330,000 tested, 1.3% active. AID 463212, 2010. S. cerevisiae tim23-1 growth, BacTiter-Glo luminescence, 24 h;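 active means growth inhibition of the mutant yeast at or above 50%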;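 further: temperature-sensitive mutant grown at 25 °C; plate controls were DMSO-treated mutant yeast for no effect and medium wells lacking yeast for full effect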
# tim10-1 inh – growth inhibitors of tim10-1 mutant yeast, primary screen, luminescence, uHTS | S. cerevisiae tim10-1 ts strain growth, BacTiter-Glo, 24 h | inhibition, % at 20 µM | 330,000 tested, 2.2% active | AID 463190, 2010;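 active means inhibition of at least 40%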;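 further: mutant grown at 25 °C; 0% = DMSO wells with yeast and 100% = wells holding no yeast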
# tim10-1 confirm – growth inhibitors of tim10-1 mutant yeast, confirmation, single concentration, luminescence, S. cerevisiae. shares compounds with tim10-1 inh. S. cerevisiae tim10-1 ts strain growth, BacTiter-Glo, 24 h. inhibition, % at 20 µM. 7,400 tested, 56% active. AID 463213, 2010;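 active means inhibition of yeast growth at or above a set limit in either of two repeat tests at 20 µM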;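 further: tim10-1 mutant grown at permissive 25 °C to find synthetic lethal compounds; 0% = DMSO yeast wells and 100% = medium wells without yeast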
# * marks the source's active call; other numbers are inactive results; x = not tested or not shown. Most compounds without a hit are left out; they make up all but 4.2% or so of the library.
SMILES,NALP1 inh,V-ATPase pH,NLRP3 yeast inh,TIM10 inh,tim23-1 inh,tim10-1 inh,tim10-1 confirm
C(=N\N1CCN(Cc2ccccc2)CC1)/c1ccccc1,x,1,27,-2,9,-9,x
COc1cccc(CC(=O)Nc2cccc3ccccc23)c1,12,3,33,-9,12,-14,x
O=C(Nc1ccccc1C(=O)N/N=C/c1ccco1)c1ccccc1,18,-1,10,12,24,41*,26
COc1ccccc1NC(=O)/C(C#N)=C/c1cccnc1,13,5,20,20,45,24,x
COc1ccc(OC)c(NC(=O)C2CC(=O)N(c3ccc(Br)cc3)C2)c1 (centres undefined),x,0,11,23,39,43*,26
CC(=O)Nc1ccc(C2=NN(c3ccccc3)C(c3ccccc3)C2)cc1 (centres undefined),17,-1,25,20,30,30,x
Cc1cc(C)n(C(=O)c2ccc([N+](=O)[O-])cc2[N+](=O)[O-])n1,20,-2,3,12,49,41*,30
CC(C)N(Cc1ccccc1)C(=S)NC1CCCCC1,6,6,-3,16,18,51*,26
Fc1ccc(NC(=S)N2N=CCC2c2ccccc2)cc1 (centres undefined),23,-2,9,4,25,36,x
CC(C)(C)c1csc(NC(=O)c2c(F)c(F)c(F)c(F)c2F)n1,x,2,21,16,43,41*,24
C#CCOCCOCCOCCNc1nc(N2CCN(C(=O)[C@H](CCCCN)n3cc([C@@H](N)C(C)CC)nn3)CC2)nc(N2CCN(C(=O)[C@H](CCCCN)n3cc([C@@H](N)CO)nn3)CC2)n1 (some centres undefined),9,x,16,3,7,-20,x
Cc1cc(S(=O)(=O)Nc2ccc(C(=O)N3CC(C)OC(C)C3)cc2)ccc1F (centres undefined),x,-1,5,-1,1,-1,x
Cc1[nH]n(-c2ccc(Cl)c(Cl)c2)c(=O)c1CCO,14,6,2,20,31,43*,19
CCc1nnc(NC(=O)c2nc(S(=O)(=O)Cc3cccc(C)c3)ncc2Cl)s1,-14,-4,7,9,22,18,x
Cc1cc(OC(F)F)ccc1NC(=S)NCCc1ccccc1,6,7,33,28,33,48*,16
N/C(=N\OC(=O)c1cccc([N+](=O)[O-])c1)c1ccccn1,-4,2,19,31,23,42*,12
O=C(c1ccc(CS(=O)Cc2ccc(Cl)cc2)o1)N1CCN(c2cccc(Cl)c2)CC1 (centres undefined),-28,-1,21,17,10,40*,0
CCOC(=O)CN1C(c2ccc(O)cc2)Nc2ccc(Br)cc2C1c1ccccc1 (centres undefined),24,-1,1,32,44,46*,18
Cc1ccc(Cl)c(OC(=O)C2CSC3(C)CCC(=O)N23)c1 (centres undefined),x,2,3,27,40,40*,27
O=C(NCCN1CCCCC1)Nc1ccc(F)cc1,6,-3,18,-10,9,2,x
CCCOc1ccc(/C(O)=C2/C(=O)C(=O)N(CCN(C)C)C2c2ccncc2)cc1 (centres undefined),x,6,-12,0,5,6,x
CCOP(=O)(OCC)/C(C#N)=C/c1ccc(-c2ccc(F)cc2F)o1,9,2,-3,9,34,47*,32*
CCCCn1nc(NC(=O)c2cccs2)c2cc3ccccc3nc21,-8,0,6,25,49,48*,39*
CC(C)Cc1nc2oc3c(NCC4CCCO4)ncnc3c2c2c1CCC2 (centres undefined),16,-4,7,25,24,45*,27
COc1ccc(-c2csc(CCn3nc(C)cc3C)n2)cc1,6,-1,4,25,27,41*,35*
SMILES,NALP1 inh,V-ATPase pH,NLRP3 yeast inh,TIM10 inh,tim23-1 inh,tim10-1 inh,tim10-1 confirm
COc1ccc2cc(CCNC(=O)c3c(-c4ccccc4Cl)noc3C)c(=O)[nH]c2c1,x,5,14,8,12,41*,11
Cc1cccc(OCCCN2CCCCCC2)c1,8,1,13,3,-31,2,x
CC(C)Oc1ccc(Cl)cc1Nc1nc(NCCO)nc(N2CCCC2)n1,x,0,22,14,40,41*,8
Brc1cccc(-c2nnc(SCc3ccon3)n2-c2ccccc2)c1,14,-3,10,26,45,41*,15
Cc1cccc(C(=O)O/N=C(\c2ccccc2)c2cccnc2)c1,34,-3,25,17,10,37,x
Fc1cc(F)cc(Nc2nc(Cl)nc(NC3CCCC3)n2)c1,x,5,5,-9,35,45*,19*
O=C(/C=C/c1ccc(Cl)cc1Cl)N1CCN(c2ccc([N+](=O)[O-])c(N3CCOCC3)c2)CC1,26,-1,6,13,13,42*,16
Cn1cccc1/C=N/NC(=O)Cc1cccc2ccccc12,4,5,3,24,-1,33,x
CCCCC1CCC(/C(N)=N/O)CC1 (centres undefined),-8,-1,10,24,23,25,x
CN(C)/C=C/C(=O)c1ccc2noc(-c3ccc(F)cc3)c2c1,30,-3,8,9,31,42*,13
Cc1nc(NC(=O)CSc2cc(C)c3ccccc3n2)c(Cl)cc1Cl,8,-3,36,22,42,41*,24
COc1ccc(Cl)cc1Nc1nc(NCCO)nc(N2CCCC2)n1,29,0,23,32,4,28,x
C(=C\c1ccncc1)/c1ccncc1,0,-4,-9,9,5,9,x
CC(C)c1ccc(Nc2c([N+](=O)[O-])c(=O)n(C)c3ccccc23)cc1,-23,-4,30,7,15,51*,52*
CCc1ccc(NC(=O)c2sc3nc4n(c(=O)c3c2C)CCC4)cc1,3,0,21,-11,34,44*,12
S=C(NCc1ccccn1)Nc1ccccc1,24,-1,7,-5,-7,18,x
CC1(CC(=O)NNC(=O)Nc2ccccc2)OCCCO1,8,3,11,-2,6,8,x
Cc1ccccc1NS(=O)(=O)c1ccc2c(c1)oc(=O)n2C,2,0,-11,-6,20,11,x
COc1ccc(-c2csc(CCn3nc(C)cc3C)n2)cc1OC,-29,-1,2,-3,19,-1,x
